{
  "source": "PubChem BioAssay AID1117361",
  "about": "(Southern Research Institute, 2015)",
  "note": "Out of some 3,600 compounds screened, about 900 (25%) were called active. The rule behind the calls is not given here. Only a sample is shown. Potency and affinity values are given separately.",
  "data": [
    {"molecular_target": "Protein Tat (Human immunodeficiency virus type 1 group M subtype B (isolate HXB2)) (UniProt P04608)", "assay": "HIV-1 Tat–TAR interaction blockers – biochemical, fluorescence polarization, FAM-labeled TAR RNA, counter-screen for Vif-APOBEC3G degradation inhibitor project, dose response (AID 1117361)", "conditions": "Tat-TAR RNA binding; series mostly up to 100 µM; inhibition: at the top concentration", "values": [
      {"smiles": "O=C(CN(C(=O)CCNC(=O)c1ccco1)c1ccccc1)NC1CCCC1", "inhibition": "4.77% (inactive)"},
      {"smiles": "COc1ccc(/C=C/C2=NC(=C\\N(C)C)/C(=O)O2)cc1", "inhibition": "9.46% (inactive)"},
      {"smiles": "Nc1nnc(CC2=CCCCC2)s1", "inhibition": "3.38% (inactive)"},
      {"smiles": "CCOc1ccc(/C=C2\\NC(=S)NC2=O)cc1", "outcome": "inactive"},
      {"smiles": "O=C(Cn1[nH]c(=O)c2ccccc2c1=O)OCC(=O)N(Cc1ccccc1)Cc1ccccc1", "outcome": "inactive"},
      {"smiles": "CC(C)Cc1ccc(C(C)C(=N)N)cc1", "note": "(configuration not stated)", "inhibition": "4.95% (inactive)"},
      {"smiles": "CC(C)N(C(=O)CO/N=C/c1cccc([N+](=O)[O-])c1)C(C)C", "outcome": "inactive"},
      {"smiles": "C=CCOc1ccc2c(c1)C(=NO)c1cc(OCC=C)ccc1-2", "inhibition": "5.68% (inactive)"},
      {"smiles": "O=C(Nc1c2c(nn1-c1ccc(F)cc1)CS(=O)C2)C12CC3CC(CC(C3)C1)C2", "note": "(configuration not stated)", "inhibition": "0.68% (inactive)"},
      {"smiles": "CC(C)NC(=O)C1CCCN(S(=O)(=O)c2cccs2)C1", "note": "(configuration not stated)", "inhibition": "0.68% (inactive)"},
      {"smiles": "Cc1ccc2oc(=O)c3cnn(CC(=O)NC4CCCCC4C)c3c2c1", "note": "(configuration not stated)", "inhibition": "6.08% (inactive)"},
      {"smiles": "O=C(c1cnn2cccnc12)N1CCN(Cc2ccc3c(c2)OCO3)CC1", "inhibition": "2.73% (inactive)"},
      {"smiles": "CC(=O)Nc1ccc(S(=O)(=O)N2CCN(CCCOc3ccccc3Cl)CC2)cc1", "inhibition": "4.09% (inactive)"},
      {"smiles": "O=C(COc1ccccc1Cl)NCCc1ccc2c(c1)OCCO2", "inhibition": "2.73% (inactive)"},
      {"smiles": "CCCCn1c(C(C)NC(=O)CC)nc2ccccc21", "note": "(configuration not stated)", "outcome": "inactive"},
      {"smiles": "COc1ccc(CNS(=O)(=O)c2cc(Br)cc3c2N(C(C)=O)C(C)C3)cc1", "note": "(configuration not stated)", "inhibition": "0.82% (inactive)"},
      {"smiles": "COCC(C)NC(=O)C1CC(c2cccc(Br)c2)=NO1", "note": "(configuration not stated)", "inhibition": "3.38% (inactive)"},
      {"smiles": "COC(=O)CSC1=C(C#N)C(c2ccccc2)CC(=O)N1", "note": "(configuration not stated)", "inhibition": "2.03% (inactive)"},
      {"smiles": "COc1ccc(C2C(C#N)=C(SCC(=O)Nc3ccc(C)cc3)NC3=C2C(=O)CC(C)(C)C3)cc1", "note": "(configuration not stated)", "inhibition": "6.14% (inactive)"},
      {"smiles": "CCCNC(=S)NC1CCCC1", "inhibition": "2.7% (inactive)"},
      {"smiles": "Cc1ccc(C(=O)CSc2ccccn2)cc1", "inhibition": "26.4% (inactive)"},
      {"smiles": "Cc1nnc(SCc2cnc(-c3ccccc3)o2)[nH]c1=O", "inhibition": "10.1% (inactive)"},
      {"smiles": "CCOc1cc(C2NC(=O)NC(O)(C(F)(F)F)C2C(=O)c2ccccc2)ccc1OC", "note": "(configuration not stated)", "inhibition": "2.03% (inactive)"},
      {"smiles": "CN(C)CCNc1ncnc2c1sc1nc(-c3ccccc3)c3c(c12)CCCC3", "inhibition": "14.8% (inactive)"},
      {"smiles": "CSc1nc(N2CCOCC2)c2c3c(sc2n1)CCC3", "inhibition": "1.65% (inactive)"},
      {"smiles": "Clc1ccccc1Nc1c2c(nc3ncnn13)CCC2", "outcome": "inactive"},
      {"smiles": "CC(=O)NCc1c(Cl)cccc1-n1cccc1", "outcome": "inactive"},
      {"smiles": "CCCS(=O)(=O)NCc1cn2c(C)csc2n1", "inhibition": "14.9% (inactive)"},
      {"smiles": "CN(C(=O)COc1ncnc2sccc12)c1ccccc1", "inhibition": "4.95% (inactive)"},
      {"smiles": "COc1ccccc1NS(=O)(=O)c1cccs1", "inhibition": "3.01% (inactive)"},
      {"smiles": "CCCCNc1nc2ccccc2nc1NS(=O)(=O)c1cccs1", "inhibition": "13.5% (inactive)"},
      {"smiles": "Cc1cc(/C=C2\\SC(=S)NC2=O)c(C)n1-c1ccc(O)cc1", "outcome": "inactive"},
      {"smiles": "Cc1cc(/C=C2\\SC(=S)NC2=O)c(C)n1-c1ccccc1", "outcome": "inactive"},
      {"smiles": "CCc1ccc(-n2c(SCc3c(C)noc3C)nnc2-c2ccncc2)cc1", "inhibition": "1.36% (inactive)"},
      {"smiles": "Cc1noc(C)c1C(=O)N1CCc2ccccc2C1", "inhibition": "6.82% (inactive)"},
      {"smiles": "CCn1c(C(=O)N2CCc3ccccc3C2)cc2sccc21", "inhibition": "8.11% (inactive)"},
      {"smiles": "CCC(C)(C)C1CCc2c(sc(NC(=O)c3ccoc3C)c2C(N)=O)C1", "note": "(configuration not stated)", "inhibition": "8.78% (inactive)"},
      {"smiles": "COc1cc(NC(=O)c2nnn(Cc3ccc(SC)cc3)c2N)cc(OC)c1", "inhibition": "2.7% (inactive)"},
      {"smiles": "Cc1ccc(SCC(=O)c2sc(-c3ccccc3)nc2C)cc1", "outcome": "inactive [at 50 µM]"},
      {"smiles": "COC(=O)c1ccc(Cl)c(NC(=O)CN(c2ccc3c(c2)OCO3)S(C)(=O)=O)c1", "inhibition": "2.05% (inactive)"},
      {"smiles": "CS(=O)(=O)N(CC(=O)Nc1ccc2c(c1)OCO2)Cc1ccccc1", "inhibition": "6.14% (inactive)"},
      {"smiles": "O=C(NCc1ccc(F)cc1)c1c(O)c2cccc3c2n(c1=O)CCC3", "outcome": "inactive"},
      {"smiles": "Cc1ccc(C(=O)Nc2nc3ccccc3n2CCN2CCCC2)cc1", "inhibition": "2.7% (inactive)"},
      {"smiles": "CCN1C(=O)c2c(C)nc3ccccc3c2C1=O", "inhibition": "13.7% (inactive)"},
      {"smiles": "COCCCN1C(=O)N(c2ccc(F)cc2)C(=O)C1CC(=O)Nc1ccc(OC)cc1", "note": "(configuration not stated)", "inhibition": "5.01% (inactive)"},
      {"smiles": "Cc1cc(C)c([N+](=O)[O-])cc1-c1ccc(/C=N/NC(=O)c2nonc2N)o1", "inhibition": "6.08% (inactive)"},
      {"smiles": "O=C(NNC(=O)c1ccccc1O)c1ccc(-c2ccc([N+](=O)[O-])cc2)o1", "inhibition": "5.68% (inactive)"},
      {"smiles": "NC(=S)N/N=C/c1ccc(-c2cccc([N+](=O)[O-])c2)o1", "inhibition": "0.68% (inactive)"},
      {"smiles": "N=C(c1cccc([N+](=O)[O-])c1)N1CCCCCC1", "outcome": "inactive"},
      {"smiles": "Cc1ccc(C(=O)OCc2cn3ccccc3n2)cc1", "inhibition": "15.5% (inactive)"},
      {"smiles": "COc1cccc(NC(=O)N2CCN(c3nnnn3-c3ccccc3)CC2)c1", "inhibition": "9.9% (inactive)"},
      {"smiles": "Cc1ccc(-n2nc(C)c3c(C)c(CCC(=O)O)c(C)nc32)cc1", "outcome": "inactive"},
      {"smiles": "Cc1cc(=O)nc2c3ccccc3n(C(C)C(=O)NCCC(C)C)n12", "note": "(configuration not stated)", "outcome": "inactive"},
      {"smiles": "O=C(COc1ccc(S(=O)(=O)N2CCCC2)cc1)NCCC1=CCCCC1", "inhibition": "22.5% (inactive)"},
      {"smiles": "CCN(CC)CCCNC(=O)c1cn(CCOC)c(=O)c2c1c1ccccc1n2C", "inhibition": "0.68% (inactive)"},
      {"smiles": "COc1ccc(-n2nc(C(=O)NCc3ccco3)c3ccccc3c2=O)cc1", "outcome": "inactive"},
      {"smiles": "Cc1cc(C)cc(-n2nnc(C(=O)NCc3ccco3)c2N)c1", "inhibition": "8.87% (inactive)"},
      {"smiles": "CC1(C)CC2(CC(c3ccccc3F)c3ccc(O)c(O)c3O2)NC(=S)N1", "note": "(configuration not stated)", "inhibition": "4.95% (inactive)"},
      {"smiles": "CCc1ccc2c(CN3CCC(C(=O)OC)CC3)cc(=O)oc2c1", "outcome": "inactive"},
      {"smiles": "CCN1CCN(Cc2cc(=O)oc3ccc(C)cc23)CC1", "inhibition": "8.25% (inactive)"},
      {"smiles": "C=C(Cl)COc1ccc2c(CCC)cc(=O)oc2c1", "inhibition": "4.09% (inactive)"},
      {"smiles": "CCc1cc2c(CN3CCN(CC)CC3)cc(=O)oc2cc1O", "inhibition": "14.2% (inactive)"},
      {"smiles": "COc1ccc(S(=O)(=O)N2CCOC2CNC(=O)C(=O)NCc2ccccn2)cc1", "note": "(configuration not stated)", "outcome": "inactive"},
      {"smiles": "CC(C)C(C(=O)OCC(=O)c1ccc2c(c1)NC(=O)CO2)N1C(=O)c2ccccc2C1=O", "note": "(configuration not stated)", "outcome": "inactive"},
      {"smiles": "COCCNC(C)C(=O)C12CC3CC(CC(C3)C1)C2", "note": "(configuration not stated)", "inhibition": "1.35% (inactive)"},
      {"smiles": "Oc1ccc(/C=N/N2CCCCC2)c(O)c1O", "outcome": "inactive"},
      {"smiles": "O=C(c1cc2ccccc2o1)N1CC=C(c2ccccc2)CC1", "inhibition": "10.7% (inactive)"},
      {"smiles": "O=C(CCC(=O)NNc1nc2ccccc2c2nc(-c3ccccc3)nn12)NCCCN1CCOCC1", "inhibition": "0.82% (inactive)"},
      {"smiles": "Cc1ccc2nsnc2c1S(=O)(=O)N(CCO)Cc1cc2cc3c(cc2[nH]c1=O)OCCO3", "inhibition": "2.05% (inactive)"},
      {"smiles": "CCn1c(SCC(=O)NCC(=O)Nc2ccc(F)cc2)nnc1-c1ccncc1", "inhibition": "2.73% (inactive)"},
      {"smiles": "CCn1c(=O)cc(SCC(=O)NCc2ccc(C)o2)c2ccccc21", "inhibition": "8.19% (inactive)"},
      {"smiles": "Cc1cccc(OCc2nc3ccccc3c(=O)n2N)c1", "outcome": "inactive"}
    ]}
  ]
}
